# In PMC7862700, “An all-to-all approach to the identification of sequence-specific readers for epigenetic DNA modifications on cytosine”:
# Key:
# Experiment in all cases: DAPPL (digital affinity profiling via proximity ligation, sequencing); 10 mM Tris-HCl pH 7.5, 50 mM NaCl, 1 mM DTT, 4% glycerol, room temperature, 30 min; GST-TFs on glutathione beads, 16-mer random dsDNA library, 0.1% formaldehyde crosslink after washing; high values mean tight binding
# FLI1 = target: T1, FLI1 (Homo sapiens, UniProt Q01543 1-452); conditions: protein: recombinant; tags: N-terminal GST; dsDNA, one strand shown
# T1 sequence: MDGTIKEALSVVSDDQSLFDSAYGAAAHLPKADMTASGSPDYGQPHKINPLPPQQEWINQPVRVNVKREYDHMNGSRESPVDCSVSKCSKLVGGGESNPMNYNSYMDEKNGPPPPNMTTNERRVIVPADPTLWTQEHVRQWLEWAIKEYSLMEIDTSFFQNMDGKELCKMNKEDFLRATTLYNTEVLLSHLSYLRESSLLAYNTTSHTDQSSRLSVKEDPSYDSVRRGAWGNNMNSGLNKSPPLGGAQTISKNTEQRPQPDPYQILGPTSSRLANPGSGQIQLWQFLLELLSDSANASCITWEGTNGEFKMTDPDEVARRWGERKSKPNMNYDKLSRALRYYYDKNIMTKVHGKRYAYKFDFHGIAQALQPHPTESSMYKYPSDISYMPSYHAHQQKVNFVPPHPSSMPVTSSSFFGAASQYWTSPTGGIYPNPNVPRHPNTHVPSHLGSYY
# How it was run: (§1)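 A tag-only sample was pooled with DNA-barcoded human transcription factors that had been expressed in yeast as GST fusions and captured on glutathione beads. The pools were incubated for 30 min at room temperature with 200 nmole of a random double-stranded 16-mer DNA library in Tris/NaCl/DTT/glycerol buffer, then washed, crosslinked with 0.1% formaldehyde, proximity-ligated (BsaI/T4 ligase, 1 h, 37 °C), PCR-amplified and sequenced on an Illumina NextSeq500. Binding signal is each hexamer's read frequency for a factor divided by its frequency for the tag-only sample.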
# ELK1 = target: T2, ELK1 (Homo sapiens, UniProt P19419 1-428); conditions: protein: recombinant; tags: N-terminal GST; dsDNA, one strand shown
# T2 sequence: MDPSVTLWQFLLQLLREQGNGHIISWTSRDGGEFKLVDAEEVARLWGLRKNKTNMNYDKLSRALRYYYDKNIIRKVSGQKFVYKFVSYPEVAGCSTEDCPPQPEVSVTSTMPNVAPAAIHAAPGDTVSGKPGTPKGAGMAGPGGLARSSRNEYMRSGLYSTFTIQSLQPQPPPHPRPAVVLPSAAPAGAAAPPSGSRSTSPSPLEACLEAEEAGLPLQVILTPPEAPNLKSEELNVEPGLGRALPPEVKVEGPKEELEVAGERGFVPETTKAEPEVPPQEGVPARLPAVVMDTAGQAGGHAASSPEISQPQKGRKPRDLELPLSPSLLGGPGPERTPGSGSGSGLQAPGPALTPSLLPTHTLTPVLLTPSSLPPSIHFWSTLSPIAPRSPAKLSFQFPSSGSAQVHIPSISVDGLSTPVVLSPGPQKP
# How it was run: as §1
# GABPA = target: T3, GABPA (Homo sapiens, UniProt Q06546 1-454); conditions: protein: recombinant; tags: N-terminal GST; dsDNA, one strand shown
# T3 sequence: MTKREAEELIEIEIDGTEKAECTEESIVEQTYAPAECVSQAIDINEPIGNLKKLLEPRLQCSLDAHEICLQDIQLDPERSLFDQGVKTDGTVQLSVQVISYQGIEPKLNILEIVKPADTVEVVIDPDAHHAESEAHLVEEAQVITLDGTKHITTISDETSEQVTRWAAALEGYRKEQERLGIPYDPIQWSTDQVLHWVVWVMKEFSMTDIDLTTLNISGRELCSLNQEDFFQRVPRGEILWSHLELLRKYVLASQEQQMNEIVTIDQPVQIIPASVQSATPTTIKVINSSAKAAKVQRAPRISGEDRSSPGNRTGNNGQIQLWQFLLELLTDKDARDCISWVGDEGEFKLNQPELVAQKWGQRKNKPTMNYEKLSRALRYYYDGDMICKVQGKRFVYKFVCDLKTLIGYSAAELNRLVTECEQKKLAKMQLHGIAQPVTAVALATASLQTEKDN
# How it was run: as §1
# ERG = target: T4, ERG (Homo sapiens, UniProt P11308 1-479); conditions: protein: recombinant; tags: N-terminal GST; dsDNA, one strand shown
# T4 sequence: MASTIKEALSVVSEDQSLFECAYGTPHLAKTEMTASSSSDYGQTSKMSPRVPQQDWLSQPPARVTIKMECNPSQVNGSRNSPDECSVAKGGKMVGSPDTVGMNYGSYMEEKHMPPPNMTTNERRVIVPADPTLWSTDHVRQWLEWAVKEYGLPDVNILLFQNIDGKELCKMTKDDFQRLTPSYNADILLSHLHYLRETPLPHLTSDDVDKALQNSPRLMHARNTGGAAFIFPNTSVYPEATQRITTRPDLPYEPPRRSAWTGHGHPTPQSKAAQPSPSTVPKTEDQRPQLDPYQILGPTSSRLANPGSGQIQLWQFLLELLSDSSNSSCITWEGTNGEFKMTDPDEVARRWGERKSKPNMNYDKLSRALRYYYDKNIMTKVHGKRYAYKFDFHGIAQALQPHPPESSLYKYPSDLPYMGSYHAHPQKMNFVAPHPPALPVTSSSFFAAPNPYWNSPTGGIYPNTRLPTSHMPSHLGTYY
# How it was run: as §1
# ELF1 = ELF1 (Homo sapiens, UniProt P32519 1-619); conditions: protein: recombinant; tags: N-terminal GST; dsDNA, one strand shown
# Sequence of ELF1 (P32519 whole entry): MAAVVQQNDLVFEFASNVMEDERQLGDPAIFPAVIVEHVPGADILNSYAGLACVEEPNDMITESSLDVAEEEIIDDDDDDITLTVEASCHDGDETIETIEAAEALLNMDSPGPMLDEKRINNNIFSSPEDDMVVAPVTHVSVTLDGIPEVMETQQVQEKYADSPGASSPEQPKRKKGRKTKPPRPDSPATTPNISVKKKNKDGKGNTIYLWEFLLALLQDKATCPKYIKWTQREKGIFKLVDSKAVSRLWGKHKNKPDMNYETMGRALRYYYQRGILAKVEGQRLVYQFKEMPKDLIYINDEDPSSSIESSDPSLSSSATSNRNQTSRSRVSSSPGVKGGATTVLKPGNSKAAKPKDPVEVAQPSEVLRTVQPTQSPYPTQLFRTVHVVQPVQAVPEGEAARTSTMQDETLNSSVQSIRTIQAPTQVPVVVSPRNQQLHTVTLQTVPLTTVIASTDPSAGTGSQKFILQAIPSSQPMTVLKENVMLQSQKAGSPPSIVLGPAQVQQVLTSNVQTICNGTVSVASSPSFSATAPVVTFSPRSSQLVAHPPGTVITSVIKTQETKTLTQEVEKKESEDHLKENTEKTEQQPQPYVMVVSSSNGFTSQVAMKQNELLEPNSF
# How it was run: as §1
# EHF = target: T5, EHF (Homo sapiens, UniProt Q9NZC4 1-300); conditions: protein: recombinant; tags: N-terminal GST; dsDNA, one strand shown
# T5 sequence: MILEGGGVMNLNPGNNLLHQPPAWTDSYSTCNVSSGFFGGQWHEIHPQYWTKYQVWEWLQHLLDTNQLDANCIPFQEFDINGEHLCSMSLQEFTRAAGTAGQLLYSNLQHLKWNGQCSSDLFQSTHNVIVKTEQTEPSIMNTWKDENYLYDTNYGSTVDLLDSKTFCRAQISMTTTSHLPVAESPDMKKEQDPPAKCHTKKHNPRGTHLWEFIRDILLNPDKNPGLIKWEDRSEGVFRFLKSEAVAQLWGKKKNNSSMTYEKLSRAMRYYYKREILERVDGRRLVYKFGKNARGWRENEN
# How it was run: as §1
# SPI1 = SPI1 (Homo sapiens, UniProt P17947 1-270); conditions: protein: recombinant; tags: N-terminal GST; dsDNA, one strand shown
# How it was run: as §1
# SPIB = SPIB (Homo sapiens, UniProt Q01892 1-262); conditions: protein: recombinant; tags: N-terminal GST; dsDNA, one strand shown
# Sequence of SPIB (Q01892 whole entry): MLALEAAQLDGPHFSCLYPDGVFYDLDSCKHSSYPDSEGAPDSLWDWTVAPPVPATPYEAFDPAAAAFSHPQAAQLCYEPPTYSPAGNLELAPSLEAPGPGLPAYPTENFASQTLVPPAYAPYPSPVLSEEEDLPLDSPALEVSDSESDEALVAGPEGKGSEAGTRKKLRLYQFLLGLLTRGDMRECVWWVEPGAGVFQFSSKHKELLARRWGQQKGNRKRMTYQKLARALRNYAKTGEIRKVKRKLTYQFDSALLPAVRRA
# How it was run: as §1
# ELK3 = target: T6, ELK3 (Homo sapiens, UniProt P41970 1-407); conditions: protein: recombinant; tags: N-terminal GST; dsDNA, one strand shown
# T6 sequence: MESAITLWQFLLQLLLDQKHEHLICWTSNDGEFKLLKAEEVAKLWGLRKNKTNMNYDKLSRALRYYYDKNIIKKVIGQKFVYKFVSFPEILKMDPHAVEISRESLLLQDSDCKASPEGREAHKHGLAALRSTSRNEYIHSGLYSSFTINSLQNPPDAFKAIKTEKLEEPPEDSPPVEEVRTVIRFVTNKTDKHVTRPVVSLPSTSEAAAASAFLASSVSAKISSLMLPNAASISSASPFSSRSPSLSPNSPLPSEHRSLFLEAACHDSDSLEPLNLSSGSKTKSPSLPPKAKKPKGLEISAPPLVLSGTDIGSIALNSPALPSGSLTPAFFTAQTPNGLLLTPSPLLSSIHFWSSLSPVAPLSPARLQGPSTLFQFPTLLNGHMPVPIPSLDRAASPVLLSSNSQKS
# How it was run: as §1
# FEV = target: T7, FEV (Homo sapiens, UniProt Q99581 1-238); conditions: protein: recombinant; tags: N-terminal GST; dsDNA, one strand shown
# T7 sequence: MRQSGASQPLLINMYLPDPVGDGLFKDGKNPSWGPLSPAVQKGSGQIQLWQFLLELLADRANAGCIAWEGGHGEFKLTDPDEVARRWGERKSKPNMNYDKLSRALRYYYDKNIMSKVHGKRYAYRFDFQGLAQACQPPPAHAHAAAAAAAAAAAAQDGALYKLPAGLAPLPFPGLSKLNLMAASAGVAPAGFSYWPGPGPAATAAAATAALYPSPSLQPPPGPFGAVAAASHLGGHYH
# How it was run: as §1
# ETV5 = ETV5 (Homo sapiens, UniProt P41161 1-510); conditions: protein: recombinant; tags: N-terminal GST; dsDNA, one strand shown
# Sequence of ETV5 (P41161 whole entry): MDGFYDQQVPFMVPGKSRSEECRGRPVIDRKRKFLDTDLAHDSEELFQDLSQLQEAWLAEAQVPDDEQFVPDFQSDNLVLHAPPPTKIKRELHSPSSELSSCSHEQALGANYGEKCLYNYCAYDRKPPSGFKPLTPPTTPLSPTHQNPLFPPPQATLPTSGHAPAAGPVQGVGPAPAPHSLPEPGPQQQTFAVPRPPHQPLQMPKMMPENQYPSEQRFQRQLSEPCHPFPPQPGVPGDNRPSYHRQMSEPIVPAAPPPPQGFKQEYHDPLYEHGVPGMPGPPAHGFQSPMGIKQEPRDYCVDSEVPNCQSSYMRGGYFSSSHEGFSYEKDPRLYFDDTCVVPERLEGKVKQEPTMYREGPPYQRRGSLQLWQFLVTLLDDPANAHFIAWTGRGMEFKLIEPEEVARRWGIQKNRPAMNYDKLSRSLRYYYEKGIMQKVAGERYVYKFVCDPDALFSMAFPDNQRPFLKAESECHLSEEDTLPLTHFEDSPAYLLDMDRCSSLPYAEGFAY
# How it was run: as §1
# HSF1 = HSF1 (Homo sapiens, UniProt Q00613 1-529); conditions: protein: recombinant; tags: N-terminal GST; chain copies: 3; dsDNA, one strand shown
# Sequence of HSF1 (Q00613 whole entry): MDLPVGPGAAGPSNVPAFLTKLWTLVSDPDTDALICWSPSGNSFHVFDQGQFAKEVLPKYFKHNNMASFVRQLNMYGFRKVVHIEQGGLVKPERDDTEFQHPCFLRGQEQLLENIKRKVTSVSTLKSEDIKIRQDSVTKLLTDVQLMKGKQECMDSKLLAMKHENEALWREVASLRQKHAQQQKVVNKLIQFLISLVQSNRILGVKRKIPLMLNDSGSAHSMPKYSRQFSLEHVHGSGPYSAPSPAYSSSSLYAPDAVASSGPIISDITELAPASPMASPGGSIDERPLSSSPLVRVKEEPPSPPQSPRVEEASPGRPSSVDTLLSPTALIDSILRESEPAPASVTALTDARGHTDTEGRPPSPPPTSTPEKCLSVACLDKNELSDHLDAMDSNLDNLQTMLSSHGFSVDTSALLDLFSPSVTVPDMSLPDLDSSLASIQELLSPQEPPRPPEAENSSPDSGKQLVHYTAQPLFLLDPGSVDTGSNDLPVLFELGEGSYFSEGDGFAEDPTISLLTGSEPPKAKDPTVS
# How it was run: as §1
# SPIC = target: T8, SPIC (Homo sapiens, UniProt Q8N5J4 1-248); conditions: protein: recombinant; tags: N-terminal GST; dsDNA, one strand shown
# T8 sequence: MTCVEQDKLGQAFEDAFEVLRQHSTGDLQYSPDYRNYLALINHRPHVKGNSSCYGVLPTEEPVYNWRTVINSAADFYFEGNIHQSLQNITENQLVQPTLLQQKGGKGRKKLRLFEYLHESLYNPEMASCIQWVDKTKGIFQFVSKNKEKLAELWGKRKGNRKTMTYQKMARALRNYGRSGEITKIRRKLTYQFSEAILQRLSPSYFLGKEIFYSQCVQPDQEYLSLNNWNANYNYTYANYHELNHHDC
# How it was run: as §1
# ELF4 = ELF4 (Homo sapiens, UniProt Q99607 1-663); conditions: protein: recombinant; tags: N-terminal GST; dsDNA, one strand shown
# Sequence of ELF4 (Q99607 whole entry): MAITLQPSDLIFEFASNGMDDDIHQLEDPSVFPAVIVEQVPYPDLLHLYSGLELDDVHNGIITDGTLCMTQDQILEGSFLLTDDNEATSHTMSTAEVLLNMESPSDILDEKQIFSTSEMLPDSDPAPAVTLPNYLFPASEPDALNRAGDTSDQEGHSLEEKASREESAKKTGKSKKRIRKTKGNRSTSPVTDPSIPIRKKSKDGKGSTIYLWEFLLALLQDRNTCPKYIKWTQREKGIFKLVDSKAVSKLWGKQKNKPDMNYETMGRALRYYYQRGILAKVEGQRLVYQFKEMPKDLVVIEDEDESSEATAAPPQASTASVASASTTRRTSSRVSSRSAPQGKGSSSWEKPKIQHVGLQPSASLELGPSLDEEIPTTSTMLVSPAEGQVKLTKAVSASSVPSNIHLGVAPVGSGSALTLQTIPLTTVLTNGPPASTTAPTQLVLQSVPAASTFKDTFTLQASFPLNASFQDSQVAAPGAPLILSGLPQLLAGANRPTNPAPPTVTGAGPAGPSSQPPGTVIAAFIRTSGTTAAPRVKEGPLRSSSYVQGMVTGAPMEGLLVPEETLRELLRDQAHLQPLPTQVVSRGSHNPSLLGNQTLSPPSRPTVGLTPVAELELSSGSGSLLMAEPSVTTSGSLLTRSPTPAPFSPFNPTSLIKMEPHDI
# How it was run: as §1
# ELK4 = target: T9, ELK4 (Homo sapiens, UniProt P28324-2 1-405); conditions: protein: recombinant; tags: N-terminal GST; dsDNA, one strand shown
# T9 sequence: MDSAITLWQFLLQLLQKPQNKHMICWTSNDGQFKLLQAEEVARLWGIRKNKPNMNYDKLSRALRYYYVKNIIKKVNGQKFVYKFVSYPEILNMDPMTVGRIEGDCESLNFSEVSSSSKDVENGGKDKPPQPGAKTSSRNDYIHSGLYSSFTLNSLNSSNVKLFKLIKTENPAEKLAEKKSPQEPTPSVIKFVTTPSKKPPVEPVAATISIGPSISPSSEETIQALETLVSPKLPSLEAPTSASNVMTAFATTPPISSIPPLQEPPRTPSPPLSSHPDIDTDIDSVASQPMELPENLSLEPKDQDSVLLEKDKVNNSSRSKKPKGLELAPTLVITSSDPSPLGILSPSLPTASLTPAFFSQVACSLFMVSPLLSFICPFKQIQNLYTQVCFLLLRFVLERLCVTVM
# How it was run: as §1
# ETV2 = target: T10, ETV2 (Homo sapiens, UniProt O00321 1-342); conditions: protein: recombinant; tags: N-terminal GST; dsDNA, one strand shown
# T10 sequence: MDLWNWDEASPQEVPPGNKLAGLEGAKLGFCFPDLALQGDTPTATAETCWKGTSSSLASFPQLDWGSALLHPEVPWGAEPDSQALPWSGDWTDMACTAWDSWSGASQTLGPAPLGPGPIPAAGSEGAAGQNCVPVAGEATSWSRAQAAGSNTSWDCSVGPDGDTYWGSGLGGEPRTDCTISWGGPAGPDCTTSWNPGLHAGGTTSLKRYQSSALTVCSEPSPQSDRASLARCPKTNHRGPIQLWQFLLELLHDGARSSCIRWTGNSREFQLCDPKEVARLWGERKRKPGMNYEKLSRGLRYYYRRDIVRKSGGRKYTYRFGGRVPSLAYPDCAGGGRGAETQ
# How it was run: as §1
# ELF3 = target: T11, ELF3 (Homo sapiens, UniProt P78545 1-371); conditions: protein: recombinant; tags: N-terminal GST; dsDNA, one strand shown
# T11 sequence: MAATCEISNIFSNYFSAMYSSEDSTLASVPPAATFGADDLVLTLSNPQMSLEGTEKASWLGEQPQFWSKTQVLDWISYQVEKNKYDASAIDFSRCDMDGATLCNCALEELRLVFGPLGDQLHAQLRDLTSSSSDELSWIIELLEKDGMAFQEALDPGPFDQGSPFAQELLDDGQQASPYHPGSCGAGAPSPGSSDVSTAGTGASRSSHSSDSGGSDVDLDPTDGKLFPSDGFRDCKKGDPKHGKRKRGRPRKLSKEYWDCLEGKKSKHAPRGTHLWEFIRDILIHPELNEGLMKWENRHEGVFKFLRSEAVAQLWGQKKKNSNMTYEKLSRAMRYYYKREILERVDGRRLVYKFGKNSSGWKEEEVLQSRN
# How it was run: as §1
# CRX = CRX (Homo sapiens, UniProt O43186 1-299); conditions: protein: recombinant; tags: N-terminal GST; dsDNA, one strand shown
# Sequence of CRX (O43186 whole entry): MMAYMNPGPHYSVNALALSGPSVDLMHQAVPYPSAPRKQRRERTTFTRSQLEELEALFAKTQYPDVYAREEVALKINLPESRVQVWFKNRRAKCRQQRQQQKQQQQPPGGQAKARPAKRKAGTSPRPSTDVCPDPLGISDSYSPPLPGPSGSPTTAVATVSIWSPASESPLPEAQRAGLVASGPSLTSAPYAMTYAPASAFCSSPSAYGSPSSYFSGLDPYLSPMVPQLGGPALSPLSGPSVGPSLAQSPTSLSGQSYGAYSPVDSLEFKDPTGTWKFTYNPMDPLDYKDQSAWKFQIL
# How it was run: as §1
# ETV1 = ETV1 (Homo sapiens, UniProt P50549 1-477); conditions: protein: recombinant; tags: N-terminal GST; dsDNA, one strand shown
# Sequence of ETV1 (P50549 whole entry): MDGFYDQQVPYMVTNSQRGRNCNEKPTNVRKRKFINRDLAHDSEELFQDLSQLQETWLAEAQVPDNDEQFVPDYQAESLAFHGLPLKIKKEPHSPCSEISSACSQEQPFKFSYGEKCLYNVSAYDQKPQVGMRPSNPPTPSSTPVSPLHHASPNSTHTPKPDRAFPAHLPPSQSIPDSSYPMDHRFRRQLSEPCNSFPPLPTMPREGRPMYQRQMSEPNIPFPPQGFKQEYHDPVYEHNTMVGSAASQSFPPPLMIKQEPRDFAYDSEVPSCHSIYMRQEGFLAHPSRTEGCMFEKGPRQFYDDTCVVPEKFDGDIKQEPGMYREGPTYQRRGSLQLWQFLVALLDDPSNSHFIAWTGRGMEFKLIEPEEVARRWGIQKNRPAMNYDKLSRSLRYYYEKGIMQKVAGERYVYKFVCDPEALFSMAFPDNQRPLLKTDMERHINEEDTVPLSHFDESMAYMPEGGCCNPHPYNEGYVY
# How it was run: as §1
sequence,measurement,setting,value
ATATAT,binding signal,FLI1,"1.47 fold enrichment (6-mer frequency, TF over GST control)"
same,binding signal,ELK1,"1.38 fold enrichment (6-mer frequency, TF over GST control)"
same,binding signal,GABPA,"1.44 fold enrichment (6-mer frequency, TF over GST control)"
same,binding signal,ERG,"1.38 fold enrichment (6-mer frequency, TF over GST control)"
same,binding signal,ELF1,"1.47 fold enrichment (6-mer frequency, TF over GST control)"
same,binding signal,EHF,"1.4 fold enrichment (6-mer frequency, TF over GST control)"
same,binding signal,SPI1,"1.37 fold enrichment (6-mer frequency, TF over GST control)"
same,binding signal,SPIB,"1.42 fold enrichment (6-mer frequency, TF over GST control)"
same,binding signal,ELK3,"1.4 fold enrichment (6-mer frequency, TF over GST control)"
same,binding signal,FEV,"1.41 fold enrichment (6-mer frequency, TF over GST control)"
same,binding signal,ETV5,"1.42 fold enrichment (6-mer frequency, TF over GST control)"
same,binding signal,HSF1,"1.31 fold enrichment (6-mer frequency, TF over GST control)"
same,binding signal,SPIC,"1.51 fold enrichment (6-mer frequency, TF over GST control)"
same,binding signal,ELF4,"1.38 fold enrichment (6-mer frequency, TF over GST control)"
same,binding signal,ELK4,"1.55 fold enrichment (6-mer frequency, TF over GST control)"
same,binding signal,ETV2,"1.31 fold enrichment (6-mer frequency, TF over GST control)"
same,binding signal,ELF3,"1.64 fold enrichment (6-mer frequency, TF over GST control)"
same,binding signal,CRX,"1.46 fold enrichment (6-mer frequency, TF over GST control)"
same,binding signal,ETV1,"1.33 fold enrichment (6-mer frequency, TF over GST control)"
